Where “and” joins values, the source holds several entries; their conditions need not be identical. Identical values can stand only once. Records with an inconclusive call do not appear. Some structures have more than one record in an assay (separate samples or runs), and their calls can disagree. Calls of active or inactive are those of the source. Unless noted, calls follow the shape of the dose curve; as a rule, active = well fitted curve in the direction sought with a large enough effect in the repeat runs; inconclusive = weak or mixed curves; inactive = no such curve, though single readings can be large; an effect the other way counts as inactive or inconclusive.
Tests used:
[1] = qHTS assay to identify small molecule agonists of the peroxisome proliferator-activated receptor delta (PPARd) signaling pathway - cell viability counter screen (AID 743211); also: nearly all actives have a fitted effect of over 55% in size; also: potency is read from the fitted curve at half-maximal effect
Summary of the method: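 Multiplexed format: after the 2 h room-temperature LiveBLAzer B/G FRET step, CellTiter-Glo was added to the same wells. Luminescence after 30 min gave cell viability; compound exposure was 17 h at 37C.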

[2] = biological target: Peroxisome proliferator-activated receptor delta (Homo sapiens) (UniProt Q03181); assay: qHTS assay to identify small molecule agonists of the peroxisome proliferator-activated receptor delta (PPARd) signaling pathway (AID 743212; calls by dose curve)
Peroxisome proliferator-activated receptor delta (Homo sapiens), sequence (Q03181 whole entry, looked up): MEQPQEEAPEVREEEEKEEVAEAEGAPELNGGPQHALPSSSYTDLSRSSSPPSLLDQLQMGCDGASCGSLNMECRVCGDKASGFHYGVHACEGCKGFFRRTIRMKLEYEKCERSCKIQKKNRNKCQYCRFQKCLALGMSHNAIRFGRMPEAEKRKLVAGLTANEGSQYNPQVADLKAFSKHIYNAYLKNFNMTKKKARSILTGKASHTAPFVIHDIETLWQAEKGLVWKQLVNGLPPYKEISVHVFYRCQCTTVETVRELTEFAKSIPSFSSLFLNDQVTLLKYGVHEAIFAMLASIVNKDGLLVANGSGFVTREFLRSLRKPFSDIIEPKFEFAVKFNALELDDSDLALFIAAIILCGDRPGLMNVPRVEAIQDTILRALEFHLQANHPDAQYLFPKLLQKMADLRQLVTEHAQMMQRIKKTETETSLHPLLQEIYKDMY
Summary of the method: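 Read-out: beta-lactamase FRET fluorescence after 2 h room-temperature incubation with LiveBLAzer B/G substrate. Cells were HEK293H carrying a UAS-bla reporter for PPARd, treated at 37 C with DMSO-dissolved compounds.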

[3] = qHTS assay to identify small molecule antagonists of the peroxisome proliferator-activated receptor delta (PPARd) signaling pathway - cell viability counter screen (AID 743213); also: nearly all actives have a fitted effect of over 50% in size; also: potency is read from the fitted curve at half-maximal effect
Summary of the method: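 Agonist-stimulated (L165041, 300 nM final) HEK293H PPARd UAS-bla cells are exposed to compounds for 17 h at 37 C, and ATP-based luminescence (CellTiter-Glo) from the same wells reports cytotoxicity.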

[4] = biological target: Peroxisome proliferator-activated receptor delta (Homo sapiens) (UniProt Q03181); assay: qHTS assay to identify small molecule antagonists of the peroxisome proliferator-activated receptor delta (PPARd) signaling pathway (AID 743215; active = well fitted inhibition curve with a large enough effect in the signal ratio in the repeat runs, not every such curve was filed as active; the % refers to the signal ratio; also: series mostly up to about 62 µM)
Summary of the method: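 Agonist L165041 (300 nM final) added with compound to PPARd-bla HEK293H UAS-bla reporter cells; 17 h incubation at 37 C. Read-out: LiveBLAzer FRET substrate, 2 h at room temperature, fluorescence intensity.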

[5] = qHTS assay to identify small molecule agonists of the farnesoid-X-receptor (FXR) signaling pathway - cell viability counter screen (AID 743218); also: nearly all actives have a fitted effect of over 45% in size; also: potency is read from the fitted curve at half-maximal effect
Summary of the method: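 Viability counter screen in the same wells: CellTiter-Glo luminescence, 30 min room-temperature incubation, measured after the beta-lactamase read. Cells were GeneBLAzer FXR-UAS-bla HEK 293T, compound-treated 16 h at 37C.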

[6] = qHTS assay to identify small molecule antagonists of the farnesoid-X-receptor (FXR) signaling pathway - cell viability counter screen (AID 743221; active = well fitted cell-killing curve with a large enough effect in the repeat runs, not every such curve was filed as active; also: nearly all actives have a fitted effect of over 50% in size; also: potency is read from the fitted curve at half-maximal effect)
Summary of the method: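 CellTiter-Glo, 30 min RT, luminescence; same wells as the LiveBLAzer FRET read. Cells: FXR-UAS-bla HEK 293T. Treatment: compound with chenodeoxycholic acid 50 uM final, 16 h at 37 C.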

[7] = biological target: Vitamin D3 receptor (Homo sapiens) (UniProt P11473); assay: qHTS assay to identify small molecule agonists of the vitamin D receptor (VDR) signaling pathway (AID 743222; calls by dose curve)
Vitamin D3 receptor (Homo sapiens), sequence (P11473 whole entry, looked up): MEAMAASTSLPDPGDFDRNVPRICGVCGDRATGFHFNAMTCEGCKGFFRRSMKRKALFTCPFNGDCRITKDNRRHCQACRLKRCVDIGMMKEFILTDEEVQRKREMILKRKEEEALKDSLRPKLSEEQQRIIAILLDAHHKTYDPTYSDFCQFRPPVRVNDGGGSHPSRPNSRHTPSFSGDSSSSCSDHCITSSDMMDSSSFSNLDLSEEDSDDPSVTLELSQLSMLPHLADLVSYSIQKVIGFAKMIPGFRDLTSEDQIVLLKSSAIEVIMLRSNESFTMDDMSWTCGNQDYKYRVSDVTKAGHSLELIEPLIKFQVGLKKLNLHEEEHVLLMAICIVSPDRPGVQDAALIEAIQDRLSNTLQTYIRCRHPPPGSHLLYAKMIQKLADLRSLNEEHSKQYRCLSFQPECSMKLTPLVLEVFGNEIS
Summary of the method: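 Agonist mode, beta-lactamase reporter: fluorescence from LiveBLAzer B/G FRET substrate (2 h, room temperature) read after 16 h compound treatment at 37 C of VDR-bla cells, which were pre-incubated 4 h after seeding.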

[8] = biological target: Vitamin D3 receptor (Homo sapiens) (UniProt P11473); assay: qHTS assay to identify small molecule antagonists of the vitamin D receptor (VDR) signaling pathway (AID 743223; active = well fitted inhibition curve with a large enough effect in the signal ratio in the repeat runs, not every such curve was filed as active; the % refers to the signal ratio)
Summary of the method: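 After VDR-bla cells are plated and left 4 h at 37C, DMSO-dissolved compounds and 3 nM (final) calcitriol agonist are added. Incubation continues 16 h at 37C; FRET beta-lactamase substrate then develops 2 h at room temperature.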

[9] = biological target: Bile acid receptor (Homo sapiens) (UniProt Q96RI1); assay: qHTS assay to identify small molecule antagonists of the farnesoid-X-receptor (FXR) signaling pathway (AID 743217; active = well fitted inhibition curve with a large enough effect in the signal ratio in the repeat runs, not every such curve was filed as active; the % refers to the signal ratio)
Bile acid receptor (Homo sapiens), sequence (Q96RI1 whole entry, looked up): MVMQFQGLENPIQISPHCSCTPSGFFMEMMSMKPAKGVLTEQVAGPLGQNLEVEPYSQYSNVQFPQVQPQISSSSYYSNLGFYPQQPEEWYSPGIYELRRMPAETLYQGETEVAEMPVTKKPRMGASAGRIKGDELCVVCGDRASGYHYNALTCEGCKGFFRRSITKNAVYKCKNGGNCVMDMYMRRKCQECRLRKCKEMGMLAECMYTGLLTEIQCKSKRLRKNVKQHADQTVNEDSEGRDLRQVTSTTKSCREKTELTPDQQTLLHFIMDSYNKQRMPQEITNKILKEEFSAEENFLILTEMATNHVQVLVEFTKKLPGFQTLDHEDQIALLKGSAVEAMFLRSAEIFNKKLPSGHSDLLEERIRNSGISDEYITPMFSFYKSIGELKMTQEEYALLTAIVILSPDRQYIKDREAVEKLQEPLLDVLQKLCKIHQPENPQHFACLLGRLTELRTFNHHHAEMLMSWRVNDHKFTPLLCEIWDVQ
Summary of the method: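 Antagonist mode: chenodeoxycholic acid at 50 uM final stimulates a UAS-driven beta-lactamase reporter in HEK 293T FXR-bla cells during 16 h, 37C compound exposure. Read-out is FRET substrate fluorescence after 2 h at room temperature.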

[10] = biological target: Bile acid receptor (Homo sapiens) (UniProt Q96RI1); assay: qHTS assay to identify small molecule agonists of the farnesoid-X-receptor (FXR) signaling pathway (AID 743220; active = well fitted activation curve with a large enough effect in the signal ratio in the repeat runs, not every such curve was filed as active; the % refers to the signal ratio)
Summary of the method: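 FXR-UAS-bla HEK 293T cells carrying a UAS-driven beta-lactamase reporter were plated for 5 h at 37C/5% CO2, then exposed to DMSO-dissolved Tox21 10K compounds for 16 h at 37C. A LiveBLAzer B/G FRET substrate was loaded for 2 h at room temperature before fluorescence reading.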

Measured: Potency

ClCC(Cl)CCl
not listed: [9] | [10]
inactive: all other assays above

CC(C)Nc1nc(Cl)nc(NC(C)C)n1
not listed: [9] | [10]
inactive: all other assays above

CCOS(=O)(=O)OCC
not listed: [9] | [10]
inactive: all other assays above

N#Cc1cccnc1
not listed: [4]
inactive: all other assays above

CC(O)CN(CC(C)O)CC(C)O (configuration not stated)
not listed: [7] | [8]
inactive: all other assays above

N#CCCCCC#N
not listed: [4]
inactive: all other assays above

CN(C)P(=O)(N(C)C)N(C)C
not listed: [4]
inactive: all other assays above

CCCCOC(=O)COC(=O)c1ccccc1C(=O)OCCCC
inactive: [1] | [2] | [3] | [4] | [5] | [6]

ClCc1ccccn1
not listed: [9] | [10]
inactive: all other assays above

ClC(Cl)(Cl)Br
not listed: [4]
inactive: all other assays above

CCCCC(C#N)(Cn1cncn1)c1ccc(Cl)cc1 (configuration not stated)
inactive: [1] | [2] | [3] | [4] | [5] | [6]

CNC(=O)Oc1cccc2c1OC(C)(C)C2
not listed: [9] | [10]
inactive: all other assays above

CCCCOCC1CO1 (configuration not stated)
not listed: [4]
inactive: all other assays above

CCCCSP(=O)(SCCCC)SCCCC
inactive: all assays above

O=C1CCCO1
not listed: [4]
inactive: all other assays above

CCOC(=O)c1ccccc1N
inactive: all assays above

CCNCC
not listed: [8] | [9] | [10]
inactive: all other assays above

N#CC(c1ccccc1)c1ccccc1
not listed: [4]
inactive: all other assays above

O=P(OCCCl)(OCCCl)OCCCl
not listed: [4]
inactive: all other assays above

OCCOCCO
inactive: all assays above

CC1=C(C(=O)Nc2ccccc2)SCCO1
inactive: all assays above

O=C1Nc2ccc(Cl)cc2C(c2ccccc2)=NC1O (configuration not stated)
not listed: [4]
inactive: all other assays above

Nc1ccc([N+](=O)[O-])cc1N
not listed: [9] | [10]
inactive: all other assays above

C=C(C)C#N
not listed: [4]
inactive: all other assays above

Nc1ncn[nH]1
not listed: [7] | [8]
inactive: all other assays above

CNC(=O)CSP(=S)(OC)OC
not listed: [9] | [10]
inactive: all other assays above

CNC(=S)S
not listed: [9] | [10]
inactive: all other assays above

CN(C)c1nc(=O)n(C2CCCCC2)c(=O)n1C
inactive: all assays above

CC1CC(=O)O1 (configuration not stated)
inactive: all assays above

ClC(Cl)(Cl)c1ccccc1
not listed: [4]
inactive: all other assays above

CCN(CC)C(=O)C(C)Oc1cccc2ccccc12 (configuration not stated)
not listed: [4] | [7] | [8]
inactive: all other assays above

O=NN(c1ccccc1)c1ccccc1
not listed: [7] | [8]
inactive: all other assays above

[CH3][Sn]([Cl])([Cl])[Cl]
not listed: [9] | [10]
inactive: all other assays above

C[C@]12CC[C@H]3[C@@H](CCC4=CC(=O)CC[C@@H]43)[C@@H]1CC[C@@H]2O
inactive: all assays above

CC(C)=CC1C(C(=O)OCc2cccc(Oc3ccccc3)c2)C1(C)C (configuration not stated)
inactive: all assays above

CCCCOCCOC(C)=O
not listed: [4]
inactive: all other assays above

C[N+](C)(C)CC(=O)O
inactive: [1] | [2] | [3] | [4] | [6]

CC(C)(c1ccccc1)c1ccc(O)cc1
active: [1] 54.5 µM
not listed: [4]
inactive: all other assays above

CCCCCCCCCc1ccc(O)cc1
not listed: [2] | [9] | [10]
inactive: all other assays above

CC1(C)C(C(=O)OC(C#N)c2cccc(Oc3ccccc3)c2)C1(C)C (configuration not stated)
not listed: [4] | [9]
inactive: all other assays above

C[C@]12CCC(=O)C=C1CC[C@@H]1[C@@H]2CC[C@@]2(C)[C@H]1CC[C@]2(C)O
inactive: [1] | [2] | [3] | [5] | [6]

Cc1ccc([N+](=O)[O-])cc1
not listed: [4] | [9] | [10]
inactive: all other assays above

CC(C)(c1ccc(OCC2CO2)cc1)c1ccc(OCC2CO2)cc1 (configuration not stated)
active: [1] 34.7 µM
inactive: [3] | [4] | [5] | [6]

c1ccc2c(c1)Nc1ccccc1S2
inactive: [1] | [2] | [3] | [5] | [6]

CC(C)CON=O
not listed: [4] | [9] | [10]
inactive: all other assays above

COP(=S)(OC)SCn1nnc2ccccc2c1=O
not listed: [4] | [9] | [10]
inactive: all other assays above

O=C1C(Cl)=C(Cl)C(=O)c2ccccc21
inactive and 49 µM (active): [6]
inactive: [2]
active: [1] 19.6 µM and 13.8 µM | [3] 9.8 µM and 6.17 µM | [5] 49 µM

N#Cc1nn(-c2c(Cl)cc(C(F)(F)F)cc2Cl)c(N)c1S(=O)C(F)(F)F (configuration not stated)
22 µM (active) and inactive: [1]
not listed: [3] | [4] | [9]
inactive: all other assays above

Reference: PubChem BioAssay (Tox21)
